Luc counter: Counterscreen for Luciferase (Kinase-Glo TM) Inhibition; Kinase-Glo luciferase, ATP luminescence, 8 min; Potency, µM (doses to about 38.3 µM), without a hit: at the highest dose activity change, negative = inhibition, actives largely listed as inhibitors; 0.28% of 200,000 active; AID 1379, 2008; further: nearly all actives have a fitted effect of over 60% in size
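Kinase-Glo luciferase light output from ATP and luciferin was measured with 10 uM ATP, within the enzyme's linear range. Buffer: 50 mM imidazole pH 7.2, 50 mM KCl, 7 mM MgCl2, 0.01% Tween 20, 0.05% BSA; luminescence read after 8 min at ambient temperature.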
Gal4-VP16 FLuc: VP16 counterscreen qHTS for inhibitors of ROR gamma transcriptional activity. Drosophila S2 Gal4-VP16 UAS-luciferase, luminescence, 20 h. Potency, µM (doses to about 53.6 µM), inactives show at the top dose activity, negative = inhibition, hits mostly inhibitors. 3.5% of 310,000 active;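 further: Gal4-VP16 expression switched on by copper sulfate through the metallothionein promoter; nearly all actives have a fitted effect of over 50% in size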
RORgamma inh: qHTS for inhibitors of ROR gamma transcriptional activity; 5.4% of 310,000 active; Drosophila S2 Gal4-RORgamma UAS-luciferase reporter, 20 h; Potency, µM (highest dose often 53.6 µM), without a hit: at the top dose activity change, negative = inhibition, hits mostly inhibitors; AID 2551, 2010; further: nearly all actives have a fitted effect of over 60% in size
Target sequence (P51450 whole entry, looked up, the tested form may be a part): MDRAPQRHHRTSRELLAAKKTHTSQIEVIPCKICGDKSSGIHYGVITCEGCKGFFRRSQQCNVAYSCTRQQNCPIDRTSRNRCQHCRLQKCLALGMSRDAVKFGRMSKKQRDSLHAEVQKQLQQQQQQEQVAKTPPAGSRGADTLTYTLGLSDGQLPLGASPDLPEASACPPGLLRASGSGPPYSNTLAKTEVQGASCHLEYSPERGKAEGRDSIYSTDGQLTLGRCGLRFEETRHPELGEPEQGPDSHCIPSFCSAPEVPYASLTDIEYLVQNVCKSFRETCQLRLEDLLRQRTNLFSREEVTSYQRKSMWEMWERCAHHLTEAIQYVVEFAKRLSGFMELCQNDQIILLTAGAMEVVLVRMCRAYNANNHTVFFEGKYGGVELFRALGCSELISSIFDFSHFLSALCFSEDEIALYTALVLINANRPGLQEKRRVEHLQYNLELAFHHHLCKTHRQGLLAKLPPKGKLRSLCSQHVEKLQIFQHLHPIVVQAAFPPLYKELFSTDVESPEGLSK
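Luciferase reporter read in Schneider cells carrying Gal4-RORγ (mouse) and UAS-Photinus luciferase; cells given compound 1 h before 700 uM copper sulfate induction, then incubated 20 h at ambient temperature.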
Starred values were filed as active, the others as inactive; ? = inconclusive; · = no result given; [ ] = another dose, or the depositor's remark. In the library only some 6.4% were active in any assay of this set; here they are far more common. The call rests on the fitted dose curve; in most records, active means well fitted curve in the direction sought with a large enough effect; inconclusive means small, poorly fitted or top-dose-only effect, or another doubt; inactive means no such curve, though single readings can be large; an effect the other way counts as inactive or inconclusive. On the % scale 0 is the no-effect control and ±100 the full control effect; potency means the concentration at half of the fitted maximal effect.

SMILES	Luc counter	Gal4-VP16 FLuc	RORgamma inh
CC(O)COC(C)(C)C (centres undefined)	·	-18%	3%
O=C(CSc1ccc(-c2cccc([N+](=O)[O-])c2)nn1)NC1CCCC1	3%	-2%	1.8µM*
COc1ccc2c(c1)CCC1=C2NC(=S)NC1c1ccc(N(C)C)cc1 (centres undefined)	-4%	3.5µM*	2.8µM*
CCOc1ccc(NC(=S)N(CCOC)C(C)c2cccnc2)cc1 (centres undefined)	1%	-1%	11µM*
CC1C/C(=N\NC(=S)NC(C)C)CC(C)(C)C1 (centres undefined)	-4%	4µM*	1.6µM*
C=CCNC(=S)Nc1ccc2nc(C)c(C)nc2c1	-2%	-6%	-37%
CCN(CC)C(=O)CSc1nnc(-c2ccccn2)n1-c1ccccc1OC	·	-10%	-2%
O=c1[nH]c(NNC(=S)NCc2ccccc2)nc2c1C1(CCCCC1)Cc1ccccc1-2	0%	2.8µM*	2.5µM*
Cc1cccc(N2C(S)=C(C#N)C(=O)NC2c2ccco2)c1 (centres undefined)	0%	-5%	17%
CC(C)C[C@H](NC(=O)[C@@H]1CCCN1C(=O)[C@H](CO)NC(=O)[C@H](Cc1ccccc1)NC(=O)CNC(=O)[C@@H]1CCCN1C(=O)[C@@H]1CCCN1C(=O)[C@@H](N)CCCN=C(N)N)C(=O)O	·	-6%	16%
Cc1ccc(C(=O)COC(=O)COc2ccc(C)c(C)c2)cc1	·	-2%	7%
Cc1nn(-c2ccc3ccccc3c2)c(=O)c2ccccc12	-9%	2%	1%
COc1ccc(NC(=S)NCCc2c[nH]c3ccccc23)c(OC)c1	4%	?	7.9µM*
C=CCSc1n[nH]c(-c2ccc(OCCC)cc2)n1	-3%	?	10µM*
C(=N\Nc1nc2ccccc2[nH]1)/c1ccccc1	-7%	?	10µM*
O=C(N/N=C/c1ccccn1)c1ccncc1	·	3%	1%
c1ccc2oc(-c3ccc(Nc4nc(N5CCCC5)nc(N5CCOCC5)n4)cc3)nc2c1	-1%	8%	-13%
C/C(=N/NC(=O)C(=O)N/N=C(/C)c1ccccc1)c1ccccc1	4%	-6%	9%
COc1ccc2[nH]c(C)c(CCN(Cc3cccs3)C(=S)Nc3ccc(F)cc3)c2c1	3%	-27%	-35%
COc1ccccc1NC(=O)NC1CCCCCCC1	·	-7%	26%
Cc1csc(=Nc2ccccc2)n1CCCN1CCCC1=O	1%	-11%	-2%
COCCCn1c(=S)[nH]c2ccc(N3CCOCC3)cc2c1=O	4%	?	?
CCN(Cc1ccccc1)C(=O)CSc1nc(C)cc(=O)[nH]1	-1%	-6%	-15%
Cc1ccsc1/C=N/NC(=O)c1ccc([N+](=O)[O-])cc1	-2%	4.5µM*	1µM*
O=c1c2cc(Br)ccc2[nH]c(=S)n1Cc1ccccn1	1%	?	2.8µM*
SMILES	Luc counter	Gal4-VP16 FLuc	RORgamma inh
COc1ccc(CCN2C(=O)CC(NNC(=O)c3ccccc3Br)C2=O)cc1OC (centres undefined)	-3%	1%	-2%
S=c1[nH]nc(COc2ccc(Cl)cc2)n1-c1ccccc1	·	3.2µM*	4µM*
Cc1ccc(N(CC(O)CON=C2c3ccccc3-c3ccccc32)S(C)(=O)=O)cc1 (centres undefined)	2%	2%	41%
Cc1oc(-c2cccc(C(F)(F)F)c2)nc1CN1CCOCC1	-2%	5µM*	0.79µM*
COC(=O)c1ccc(NC(=O)C2C3CCC(C3)C2C(=O)O)cc1 (centres undefined)	1%	-2%	3%
CCOc1ccc(N=Nc2ccc(O)c3ncccc23)cc1	·	0.4µM*	0.28µM*
CCCCNc1n[n+](C)c(-c2cccc(C)c2)s1	·	-10%	-31%
O=Cc1cn(CCC(=O)O)nc1-c1cccc2ccccc12	-3%	11µM*	3.2µM*
COCCNC(=S)N1CCN(c2nc3ccccc3s2)CC1	-2%	13µM*	0%
CCC(=O)Nc1cc(C(C)(C)C)ccc1C(C)=O	-2%	7%	?
Cc1ccc(OCC(=O)N/N=C\c2ccncc2)c(C)c1	-2%	3%	-4%
CC(=O)CSc1cc(-c2ccccc2)nc2ncnn12	·	16µM*	2.5µM*
Cc1ccc(OCCC(=O)OCC(=O)Nc2cc(S(=O)(=O)N(C)C)ccc2C)cc1	2%	1%	-33%
C/C(CC1(O)C(=O)N(C)c2ccccc21)=N\O (centres undefined)	-3%	-7%	-22%
O=C1C(=O)N(CCO)C(c2ccc(Br)cc2)/C1=C(\O)c1ccccc1 (centres undefined)	·	-2%	-28%
CN1CCN(C2=C(NS(=O)(=O)c3ccccc3)C(=O)c3ccccc3C2=O)CC1	·	13µM*	11µM*
Cc1ccc(S(=O)(=O)N(C)C)cc1NC(=O)c1cncc(Br)c1	-2%	2.5µM*	10µM*
COc1ccc(C(=O)NC(=O)N2CCCCC2)cc1	-2%	1%	-1%
NC(=O)/C(=C\c1ccccc1)NC(=O)c1ccc(NC(=O)c2ccccc2)cc1	·	-8%	9%
C=CCNC(=O)c1ccccc1NC(=O)C1COc2ccccc2O1 (centres undefined)	-2%	1%	26%
Fc1ccccc1NC(=S)N1CCN(Cc2ccccc2)CC1	1%	-10%	-26%
C=CCn1c(-c2csc(-c3ccccc3)n2)n[nH]c1=S	-4%	0.71µM*	4µM*
CC[C@H](C)[C@H](NC(=O)[C@H](CO)NC(=O)[C@H](CC(C)C)NC(=O)[C@H](CO)NC(=O)[C@@H]1CCCN1C(=O)[C@H](CC(N)=O)NC(=O)[C@@H](N)CC(=O)O)C(=O)N[C@@H](CC(=O)O)C(=O)N[C@@H](CC(C)C)C(=O)N[C@H](C(=O)N[C@@H](Cc1ccccc1)C(=O)N[C@@H](Cc1cnc[nH]1)C(=O)N[C@@H](CC(C)C)C(=O)N[C@@H](CC(C)C)C(=O)N[C@@H](CCCNC(=N)N)C(=O)N[C@H](C(=O)N[C@@H](CC(C)C)C(=O)N[C@@H](CC(C)C)C(=O)N[C@@H](CCC(=O)O)C(=O)N[C@@H](CC(C)C)C(=O)N[C@@H](C)C(=O)N[C@@H](CCCNC(=N)N)C(=O)N[C@H](C(=O)N[C@@H](CCC(N)=O)C(=O)N[C@@H](CO)C(=O)N[C@@H](CCC(N)=O)C(=O)N[C@@H](CCCNC(=N)N)C(=O)N[C@@H](CCC(=O)O)C(=O)N[C@@H](CCCNC(=N)N)C(=O)N[C@@H](C)C(=O)N[C@@H](CCC(=O)O)C(=O)N[C@@H](CCC(N)=O)C(=O)N[C@@H](CC(N)=O)C(=O)N[C@@H](CCCNC(=N)N)C(=O)N[C@H](C(=O)N[C@H](C(=O)N[C@@H](Cc1ccccc1)C(=O)N[C@@H](CC(=O)O)C(=O)N[C@@H](CO)C(=O)N[C@H](C(N)=O)C(C)C)[C@@H](C)CC)[C@@H](C)CC)[C@@H](C)O)[C@@H](C)O)[C@@H](C)O	·	-13%	0%
CC(=O)c1c(C(=O)O)[nH]c(C(=O)O)c1C	-2%	-3%	-12%
C[C@H](O)CO[C@H]1[C@H]2O[C@H]3[C@H](O)[C@@H](O)[C@@H](O[C@H]4[C@H](O)[C@@H](O)[C@@H](O[C@H]5[C@H](O)[C@@H](O)[C@@H](O[C@H]6[C@H](O)[C@@H](OC[C@H](C)O)[C@@H](O[C@H]7[C@H](O)[C@@H](OC[C@H](C)O)[C@@H](O[C@H]8[C@H](O)[C@@H](O)[C@@H](O[C@@H]([C@@H]1O)[C@@H](CO)O2)O[C@@H]8CO)O[C@@H]7CO)O[C@@H]6CO)O[C@@H]5CO)O[C@@H]4CO)O[C@@H]3CO	2%	-1%	0%
SMILES	Luc counter	Gal4-VP16 FLuc	RORgamma inh
COc1ccc(CN(CC(=O)NCCc2ccccc2)C(=O)CCC(=O)Nc2ccccn2)cc1	·	-2%	8%
Cc1cccc(C)c1NC(=O)C[N+](C)(C)CC(O)COc1cccc2ccccc12 (centres undefined)	0%	-5%	-13%
Cc1c(CCC(=O)NC2CC2)c(=O)oc2c(C)c(O)ccc12	·	-6%	-5%
O=C(N/N=C/c1ccc([N+](=O)[O-])o1)c1sc2ccccc2c1Cl	·	3.2µM*	2.5µM*
CCc1cccc(CC)c1NC(=S)NCCc1c(C)[nH]c2ccc(C)cc12	-1%	5µM*	3.2µM*
Clc1ccc(C2=CC(c3ccco3)n3ncnc3N2)cc1 (centres undefined)	1%	-18%	?
CCOC(=O)CN1C(=O)/C(=C/c2c(F)cccc2Cl)Oc2ccccc21	·	-16%	?
O=C(COC(=O)c1cccs1)c1ccc2ccccc2c1	-18%	-21%	42%
COc1ccc(CN(CC2CCCO2)C(=O)CN2C(=O)COc3ccccc32)cc1OC (centres undefined)	-2%	-19%	45%
Cc1c(C(=O)O)sc2nc(-c3cccs3)cc(C(F)(F)F)c12	·	-4%	9%
